# The whole screen tested about 1,100 compounds, of which about 340 (31%) were called active. Another 40% or so got no clear call; they are omitted. The call rests on the fitted dose curve; in most records, active means well fitted inhibition curve with a large enough effect; inconclusive means small, poorly fitted or top-dose-only effect; inactive means flat fitted curve, though single readings scatter. A selection follows.
# Molecular target: Phosphatidylinositol 5-phosphate 4-kinase type-2 alpha (Homo sapiens) (UniProt P48426)
# Sequence (P48426 whole entry, looked up): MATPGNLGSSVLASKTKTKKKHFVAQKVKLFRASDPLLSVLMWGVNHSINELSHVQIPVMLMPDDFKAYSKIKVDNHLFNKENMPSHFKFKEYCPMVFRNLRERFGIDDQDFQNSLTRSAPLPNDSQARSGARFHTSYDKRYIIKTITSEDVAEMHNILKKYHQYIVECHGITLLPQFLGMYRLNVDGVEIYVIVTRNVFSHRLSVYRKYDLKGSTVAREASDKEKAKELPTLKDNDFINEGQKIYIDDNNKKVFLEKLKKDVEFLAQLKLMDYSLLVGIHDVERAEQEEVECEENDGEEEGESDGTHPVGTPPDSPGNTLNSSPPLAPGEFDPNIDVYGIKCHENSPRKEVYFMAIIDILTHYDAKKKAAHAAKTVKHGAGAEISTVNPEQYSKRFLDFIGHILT
# Assay: qHTS for Inhibitors of PI5P4K: Confirmation in Primary Assay; further: nearly all actives have a fitted effect of over 65% in size
# Conditions: PI5P4Kalpha enzyme, ADP-Glo luminescence, 60 min; series mostly up to 76.9 µM; activity change, negative = inhibition: at the top concentration
# Outline: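 PI5P4Kα with PI5P substrate in 0.038 M HEPES pH 7.4, 0.28 mM EGTA, 0.1% CHAPS, 5% DMSO; reaction started with 5 µM ATP (final), 60 min at room temperature. ADP formed read by ADP-Glo luminescence end-point.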
# On the % scale 0 is the no-effect control and ±100 the full control effect; potency means the concentration at half of the fitted maximal effect.
SMILES,Potency,"activity change, negative = inhibition"
COC(=O)C1CCN(C(=O)c2cc(-c3ccco3)nc3ccccc23)CC1,3.98 µM (active),–
COc1ccc(N2CSC3=C(C#N)C(c4cccc(OC)c4OC)CC(=O)N3C2)cc1 (stereo unspecified),7.08 µM (active),–
CN(C)C(=S)NCc1ccccc1,–,0.0461% (inactive)
CN1CCN(C(c2ccc(Br)cc2)c2cc(Cl)c3cccnc3c2O)CC1 (stereo unspecified),15.8 µM (active),–
Cc1cc(NC(=O)CCCn2cc([N+](=O)[O-])cn2)n(Cc2ccc(F)cc2)n1,–,-0.367% (inactive)
Cc1ccc(C(CCN(Cc2ccccc2)C(=O)c2ccco2)c2ccco2)cc1 (stereo unspecified),14.1 µM (active),–
CCOC(=O)N1CCN(C(=O)CCS(=O)(=O)c2ccc3c(c2)CCN3C(=O)CC)CC1,–,4.08% (inactive)
COc1ccc(-c2csc(NC(=O)c3ccccc3F)c2C(=O)O)cc1,–,-21.7% (inactive)
Cc1nc(N)sc1-c1csc(Nc2cccc(C(=O)O)c2)n1,15.8 µM (active),–
O=S(=O)(c1ccc(Br)cc1)N1CCCc2ccccc21,–,7.69% (inactive)
CC(C)Sc1nc(N2CCOCC2)c2c(c1C#N)CC(C)(C)N(C)C2,–,-4.58% (inactive)
C[C@H]1CN=C(Nc2ccccc2)N1CCCC1CCCCC1,–,-0.725% (inactive)
CCc1nnc(NC(=O)CSc2sc3c(O)cc(=O)[nH]c3c2C#N)s1,12.6 µM (active),–
COc1cccc(NS(=O)(=O)c2ccc3c(c2)C2C=CCC2C(c2ccc(C(=O)O)cc2)N3)c1 (stereo unspecified),31.6 µM (active),–
O=S(=O)(Nc1ccc2cn[nH]c2c1)c1ccccc1,–,0.969% (inactive)
Cc1ccc(NC(=O)CN(C)C(=O)c2cc(-c3ccco3)nc3ccccc23)cc1,8.91 µM (active),–
Cc1ccc(S(=O)(=O)N2[C@@H](c3ccc(C(C)(C)C)cc3)C(C(=O)O)=CC[C@H]2c2ccc(C(C)C)cc2)cc1,–,-29.1% (inactive)
Cc1ccc(Nc2nc(NCc3ccco3)c3ccccc3n2)cc1,35.5 µM (active),–
N#CC1=C2SCN(c3ccccc3)CN2C(=O)CC1c1cccs1 (stereo unspecified),15.8 µM (active),–
Clc1ccc2nc(-c3ccco3)c(Cc3ccccc3)n2c1,–,-25.6% (inactive)
O=C(CSC1=NCCS1)NCc1ccco1,–,-2.33% (inactive)
O=C(c1cc(-c2ccco2)nc2ccccc12)N(Cc1nnc(-c2ccc(Cl)cc2)o1)C1CC1,–,-11% (inactive)

SMILES,Potency,"activity change, negative = inhibition"
Cc1nn(-c2ccccc2)c2nc(=O)n(-c3ccccc3)cc12,–,-3.35% (inactive)
Nc1nc(N)c2cc(S(=O)(=O)c3cccc(C(F)(F)F)c3)ccc2n1,–,-26.5% (inactive)
CCCOc1ccc(CSc2ncn[nH]2)cc1,–,1.37% (inactive)
NS(=O)(=O)c1cccc(NC(=O)CSc2nnnn2-c2ccccc2)c1,–,1.94% (inactive)
CCOC(=O)C1CCCN(C(=O)c2ccc(F)c(C)c2)CC1 (stereo unspecified),–,3.34% (inactive)
COc1ccc2nc(-c3ccco3)c(-c3ccco3)nc2c1,10 µM (active),–
CCOC(=O)C1CCCN(C(=O)c2cc(-c3ccco3)nc3ccccc23)C1 (stereo unspecified),3.16 µM (active),–
Cc1ccc(NC(=O)CN(C)C(=O)c2cccc(-n3cccc3)c2)cc1,20 µM (active),–
O=C(CCNS(=O)(=O)c1ccc(Br)s1)NCc1ccccc1Cl,–,5.56% (inactive)
O=C(CCS(=O)(=O)c1ccc(Br)cc1)NCc1ccc(F)cc1,–,-6.2% (inactive)
O=C1COc2ccc(S(=O)(=O)NCCc3ccccc3)cc2N1,–,2.64% (inactive)
Cc1ccc(C)c(OC(C)C(=O)Nc2ccc(S(=O)(=O)Nc3nccs3)cc2)c1 (stereo unspecified),–,-10.6% (inactive)
O=c1cc(-c2ccccc2)[nH]n1-c1nc2ccccc2[nH]1,15.8 µM (active),–
COc1ccc(OC)c(NC(=O)CN(Cc2ccc(F)cc2)C2CCCCC2)c1,–,-1.93% (inactive)
O=C(Nc1ccc(S(=O)(=O)Nc2nccs2)cc1)c1nn(-c2ccc(F)cc2)ccc1=O,15.8 µM (active),–
O=C(OCC(=O)N1N=C(c2ccc(Cl)cc2)CC1c1ccco1)c1cccnc1 (stereo unspecified),–,-24.6% (inactive)
CCOC(=O)c1cnc2cc(C)ccn2c1=O,–,0.0355% (inactive)
Cc1cc(NC(=O)CSc2cn(CCNC(=O)c3ccccc3)c3ccccc23)no1,14.1 µM (active),–
CC(=O)NC(c1cccs1)c1cc([N+](=O)[O-])c2cccnc2c1O (stereo unspecified),12.6 µM (active),–
CCCNC(=O)C1(C)CCCN(C(=O)c2cc(C)nn2C(C)(C)C)C1 (stereo unspecified),–,0.849% (inactive)
O=C(Nc1nnc(-c2ccc(Cl)cc2)o1)c1nc2ccccc2s1,14.1 µM (active),–
COc1ccc(Cl)cc1C(Nc1cccnc1)c1ccc2cccnc2c1O (stereo unspecified),12.6 µM (active),–

SMILES,Potency,"activity change, negative = inhibition"
O=C(O)c1cc2c(N3CCC(Cc4ccccc4)CC3)ncnc2s1,3.98 µM (active),–
COCCOC(=O)c1[nH]c2c(c1C)C(=O)CC(c1ccco1)C2 (stereo unspecified),15.8 µM (active),–
CCN(CC(=O)Nc1ccc(OC)cc1)C(=O)c1ccc([N+](=O)[O-])cc1,–,-0.54% (inactive)
O=S(=O)(Nc1ccc(-c2nc3cccnc3s2)cc1)c1ccc(Cl)s1,14.1 µM (active),–
CC1CCCC(C)N1C(=O)COC(=O)CNC(=O)c1ccccc1 (stereo unspecified),–,0.689% (inactive)
N#Cc1c(SCC(=O)Nc2nc3ccccc3s2)sc2c(O)cc(=O)[nH]c12,6.31 µM (active),–
O=C(c1cccnc1)N(c1cc2sc(=O)oc2c2ccccc12)S(=O)(=O)c1ccccc1,–,-17.1% (inactive)
CCC(c1nnnn1Cc1ccco1)N(CCc1ccccc1)Cc1cc2ccc(OC)cc2[nH]c1=O (stereo unspecified),–,2.22% (inactive)
O=C(O)CCC(=O)N1CCC(n2nnc3cc(C(F)(F)F)ccc32)CC1,–,0.897% (inactive)
Cc1ccc(-c2csc(NC(=O)c3ccno3)n2)cc1,28.2 µM (active),–
CCCN(C(=O)c1cccc(-n2cccc2)c1)c1c(N)n(Cc2ccccc2)c(=O)[nH]c1=O,7.08 µM (active),–
Nc1nc(Nc2ccccc2)sc1C(=O)c1ccccc1,7.94 µM (active),–
O=C(Cn1cnc2scc(-c3cccc([N+](=O)[O-])c3)c2c1=O)NCc1ccco1,11.2 µM (active),–
Cc1ccc(CNC(=O)CSc2ncccn2)cc1,–,0.997% (inactive)
CCC1CCCCN1C(=O)Cn1nc([N+](=O)[O-])c(Cl)c1C (stereo unspecified),–,-4.34% (inactive)
CC(C)(C)NC(=O)C(c1ccc(C#N)cc1)n1c(=O)c(-c2ccco2)nc2ccccc21 (stereo unspecified),–,-23.1% (inactive)
O=C(COc1ccccc1)Nc1cccc(-c2ccc(N3CCOCC3)nn2)c1,–,-18.8% (inactive)
CC(C)C(=O)N1CCN(c2ccccc2NC(=O)c2ccco2)CC1,–,-2.64% (inactive)
CCOc1ccc(S(=O)(=O)N(C(=O)c2ccco2)c2cc3sc(=O)oc3c3ccccc23)cc1,–,-1.84% (inactive)
NC(=O)C1CCN(CC(=O)Nc2ccc3c(c2)OCCO3)CC1,–,-1.63% (inactive)
COc1ccc2ccccc2c1C1CC(=O)N2CN(C3CCCCC3)CSC2=C1C#N (stereo unspecified),15.8 µM (active),–
CC(=O)Nc1ccc(NC(=S)Nc2ccc(Br)cc2)cc1,–,2.77% (inactive)

# Source: PubChem BioAssay AID743286 (National Center for Advancing Translational Sciences (NCATS), 2014)
